Screening results (PubChem BioAssay)
ATXN2 expr inh: inhibitors of ATXN2 expression. HEK-293 ATXN2-luciferase reporter, luminescence, 24 h. Potency, µM (top dose mostly 57 µM), for inactives: top-dose activity change, negative = inhibition, hits mostly inhibitors. 0.72% of 360,000 active. AID 1745845; also: % is scaled to controls: 0 for no effect and ±100 for the full control effect; nearly all actives have a fitted effect of over 55% in size
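ATXN2-luciferase reporter cells (luciferase flanked by upstream and downstream ATXN2 gene portions) were treated 24 h at 37 °C with compounds at up to 57 uM. SteadyGlo luminescence gave expression; GF-AFC fluorescence gave viability.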
HepG2 tox-1: kills HepG2 cells in TGF-b inhibitor counter-screen. 0.76% of 410,000 active. Potency, µM (series often up to 46.1 µM), for inactives: at the top dose activity change, negative = cytotoxicity, hits mostly cytotoxic. HepG2 CAGA-GFP viability, ATP luminescence, 18 h
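CellTiter-Glo luminescence gave cytotoxicity after 18 hours at 37 degrees C. The cells were HepG2 CAGA-GFP in 1% FBS DMEM, stimulated with 500 pg/mL TGF-beta after compound addition. %Activity was normalised to no-cell wells (complete cell-killing) and DMSO (no toxicity), and curves were fitted and classified.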
TGFb inhibitor: inhibitors of TGF-b signaling | HepG2 CAGA-GFP TGF-b/SMAD3 reporter, GFP fluorescence, 18 h; TGF-beta stimulated, 500 pg/mL final | Potency, µM (highest dose often 46.1 µM), for the others: at the top dose activity, negative = inhibition, hits mostly inhibitors | 1.2% of 410,000 active; also: % is scaled to controls: 0 for no effect and ±100 for the full control effect; nearly all actives have a fitted effect of over 65% in size
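TGF-beta reporter screen: HEPG2 CAGA-GFP, 1% FBS, 500 pg/mL TGF-beta final, 18 h; per-cell GFP summed per well; curves fitted and categorized by class.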
S2 tox: reduces viability in counter-screen for ATXN expression inhibitors. Potency, µM (doses to about 56.7 µM), actives largely listed as cytotoxic. AID 651635. S2 cells (HEK-293 line with an ATXN2-luciferase reporter) viability, CellTiter-Fluor protease fluorescence, 24 h. 0.49% of 400,000 active; also: nearly all actives have a fitted effect of over 40% in size
HT1080-NT tox: kills 2HG-producing HT-1080-NT fibrosarcoma cells. Potency, µM (top dose mostly 46.1 µM), for the others: at the top dose activity, negative = less viability, most hits filed as cytotoxic. HT-1080-NT fibrosarcoma viability, CellTiter-Glo ATP luminescence, 48 h. 1.6% of 360,000 active. AID 686970;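 also: NT is the 2HG producing partner of a matched IDH1 knockdown line; 0% = DMSO-treated cells and -100% = media-only wells without cells; nearly all actives have a fitted effect of over 55% in size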
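750 cells/well, RPMI + 5% FBS; 2 h settle, compound pin-transfer, 48 h at 37 degrees C. CellTiter-Glo 10 min RT, luminescence. Normalized to DMSO and media-only wells.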
HT1080 IDH1KD tx: toxicity to HT-1080 IDH1 knockdown cells (counter line) | HT-1080 IDH1 knockdown viability, ATP luminescence, 48 h | Potency, µM (top dose mostly 46.1 µM), without a hit: at the top dose activity, negative = toxicity, usual class: cytotoxic | 2% of 360,000 active | AID 686971;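 also: 0% = DMSO wells and -100% = cell-free medium wells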
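CellTiter-Glo luminescence after 48 h compound exposure at 37 degrees C of IDH1-knockdown HT-1080 cells in 5% FBS RPMI. %Activity scaled between DMSO wells and cell-free media wells, with curves fitted and assigned curve classes.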
TGFb CAGA inh: TGF-b pathway inhibition, cherry-pick retest; Potency, µM (top dose mostly 46.1 µM), inactives show top-dose activity, negative = inhibition, actives largely listed as inhibitors; AID 720534; HepG2 CAGA-GFP TGF-b reporter, GFP fluorescence, 18 h; cells stimulated with TGF-beta, 500 pg/mL; 63% of 1,600 active; shares compounds with TGFb inhibitor; also: % is scaled to controls: 0 for no effect and ±100 for the full control effect; nearly all actives have a fitted effect of over 65% in size
HepG2 tox-2: toxic to HepG2 cells in TGF-b counterscreen; shares compounds with TGFb inhibitor; HepG2 CAGA-GFP viability, ATP luminescence, 18 h; cells stimulated with TGF-beta, 500 pg/mL; Potency, µM (titrated, usually from 46.1 µM), without a hit: at the highest dose activity, negative = cytotoxicity, hits mostly inhibitors; 27% of 1,600 active; also: % is scaled to controls: 0 for no effect and ±100 for the full control effect; nearly all actives have a fitted effect of over 70% in size
CCL64 TGFb inh: orthogonal confirmation of TGF-b inhibitors in CCL64 cells | shares compounds with TGFb inhibitor | CCL64 CAGA-GFP reporter, TGF-b stimulated, GFP fluorescence, 18 h | Potency, µM (doses to about 46.1 µM), for the others: at the highest dose activity, negative = inhibition, actives largely listed as inhibitors | 41% of 1,600 active; also: nearly all actives have a fitted effect of over 65% in size
COP TGFb inh: validation of TGF-b inhibitors in HepG2 COP promoter reporter. shares compounds with TGFb inhibitor. HepG2 COP-GFP TGF-b reporter, GFP fluorescence, 18 h; cells stimulated by added recombinant TGF-beta. Potency, µM (highest dose often 46.1 µM), for inactives: at the highest dose activity, negative = inhibition, most hits filed as inhibitors. 3% of 1,600 active; also: nearly all actives have a fitted effect of over 70% in size
Starred values were filed as active, the others as inactive; i = inactive; u = inconclusive; x = no result given; [ ] = dose if it differs, or a comment. Shown are actives, neighbours in structure and some others; about 3.8% of the full set was active somewhere. Calls follow the shape of the dose curve; as a rule, active = well fitted curve in the direction sought with a large enough effect; inconclusive = small, poorly fitted or top-dose-only effect, or another doubt; inactive = no such curve, though single readings can be large; an effect the other way counts as inactive or inconclusive. Potency is read from the fitted curve at half-maximal effect.

SMILES	ATXN2 expr inh	HepG2 tox-1	TGFb inhibitor	S2 tox	HT1080-NT tox	HT1080 IDH1KD tx	TGFb CAGA inh	HepG2 tox-2	CCL64 TGFb inh	COP TGFb inh
CN(C)c1ccc(-c2nn3c(-c4ccccc4Cl)nnc3s2)cc1	-7.9%	9.5%	u	i	u	u	4.61µM*	-4.5%	10.3µM*	-6.0%
CCOC(=O)Cc1ccc(NC(=O)Nc2ccccc2OCc2cc(=O)n3ccccc3n2)cc1	x	4.4%	-15.9%	x	x	x	x	x	x	x
CC[C@]12c3[nH]c4ccc(Cl)cc4c3CCN1C(=O)[C@@H](CC(=O)NCc1cccc(C(F)(F)F)c1)C[C@@H]2C(=O)N1CCN(C(=O)C2CC2)CC1	u	-7.7%	14.1µM*	u	u	u	-77.3%	u	u	60.7%
O=C(C1CCC(=O)N(C2CCCCCC2)C1)N1CCN(c2ccccc2Cl)CC1 (configuration not stated)	x	-85.8%	7.08µM*	i	u	0.8%	-28.6%	-19.8%	u	-0.5%
C[C@@H]1CN(Cc2ccc3c(c2)CN(Cc2cccn2-c2cccnc2)CCO3)C[C@H](C)O1	x	x	x	i	x	x	x	x	x	x
CCN(CC)CCCN(C(=O)c1ccco1)c1nc(-c2ccc(C)cc2)cs1	-16.1%[11.3 µM]	-76.7%	u	u	u	u	x	x	x	x
O=c1c(Br)c(Br)cnn1-c1ccccc1	5.32µM*	12.6µM*	10µM*	x	2.91µM*	4.11µM*	4.61µM*	8.2µM*	4.61µM*	u
C[C@@H]1C[C@@H](CC(=O)NCC2Cc3cccc(-c4ccncc4)c3O2)NC(=S)N1 (some centres not stated)	x	x	x	i	x	x	x	x	x	x
C=C(C)CNC(=S)N/N=C/C1=CCC2CC1C2(C)C (configuration not stated)	10.5%	-16.9%	u	i	3.9%	7.5%	x	x	x	x
CC[C@]12c3[nH]c4cc(-c5ccco5)ccc4c3CCN1C(=O)[C@@H](CC(=O)NCc1cccc(C(F)(F)F)c1)C[C@@H]2C(=O)N1CCN(C(=O)c2ccco2)CC1	u	-5.4%	11.2µM*	u	-11.1%	-20.7%	4.11µM*	-27.3%	u	17.7%
CN(c1ccccc1)S(=O)(=O)c1cccc(NC(=O)COc2ccccc2)c1	x	-0.2%	-4.4%	i	-0.2%	2.9%	x	x	x	x
Cc1ccnc(Nc2nc(-c3ccccc3)cs2)c1	x	-71.2%	10µM*	i	-19.5%	u	-26.0%	-4.4%	0.1%	5.6%
CN(CCc1ccccc1)C(=O)c1cccc(NC(=O)Cc2cccc([N+](=O)[O-])c2)c1	-27.8%	-18.4%	7.08µM*	u	-0.5%	-6.8%	u	-22.8%	-2.4%	15.9%
CC[C@]12c3[nH]c4ccc(Cl)cc4c3CCN1C(=O)[C@@H](CC(=O)NC/C=C(\C)CCC=C(C)C)C[C@@H]2C(=O)N1CCN(C(=O)C2CC2)CC1	u	-67.8%	10µM*	x	u	20.6µM*	u	u	20.6µM*	65.7%
Cc1ccc(Sc2ncccc2[N+](=O)[O-])cc1	14.5%	-2.2%	0.0%	i	3.5%	5.8%	x	x	x	x
COc1ccccc1C(=O)N(Cc1cc2cccc(C)c2nc1N1CCC(O)CC1)C1CC1	x	x	x	i	x	x	x	x	x	x
COc1cccc(/C=C2/Sc3ccc(C(=O)NCCCN4CCCC4)cc3NC2=O)c1	x	-109.7%	u	u	6.4%	2.4%	x	x	x	x
O=C1N(c2ccccc2)C[C@@H]2C[C@@H](c3cc4ccccc4o3)N3CCC[C@@]123	0.299µM*	2.4%	0.126µM*	u	u	0.581µM*	0.058µM*	u	0.581µM*	17.9%
CCCN(C(=O)Cn1ncc2c([nH]c3ccccc32)c1=O)c1ccc(F)cc1	-7.9%	-37.9%	-13.9%	i	x	x	x	x	x	x
CC(O)(c1ccc(F)c(F)c1)c1nc(/C=C/c2ccccc2)cs1 (configuration not stated)	-11.2%	-55.0%	u	u	-27.2%	-23.9%	x	x	x	x
Cc1nn(C(C)C(=O)NCc2ccco2)c(C)c1[N+](=O)[O-] (configuration not stated)	x	28.3%	-0.2%	u	24.6%	15.6%	x	x	x	x
Cc1cccc(C)c1NS(=O)(=O)c1ccc(-c2cnc(C3CC3)o2)cc1	x	-29.2%	3.98µM*	u	0.082µM*	0.164µM*	2.59µM*	u	0.82µM*	51.7%
COc1ccc(NC(=O)C2Cc3c(-c4cccc(F)c4)ccnc3O2)cc1 (configuration not stated)	-19.3%	-3.3%	26.8%	i	-6.6%	u	x	x	x	x
CCc1ccccc1NNC(=O)c1cc(C)on1	x	-30.6%	-27.1%	i	-14.1%	-22.6%	x	x	x	x
